These results are taken from paper PMC4336329 (PLoS ONE, 2015).

Among all 310,000 compounds or so, about 14,000 (4.5%) showed an effect of 50% or more. The effect is printed as a negative number. The list comes from a sample in which strong results are over-represented; it also holds similar structures and randomly drawn compounds.
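Also: peak tail current of the secondary pulse compared with the same well before compound.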

The assay deals with human ether-à-go-go-related gene (hERG) potassium channel (human, UniProt Q12809). Kind of assay: primary screen, population patch clamp on CHO cells stably expressing hERG; higher = less effect of the substance.
Sequence of human ether-à-go-go-related gene (hERG) potassium channel (Q12809 whole entry, looked up): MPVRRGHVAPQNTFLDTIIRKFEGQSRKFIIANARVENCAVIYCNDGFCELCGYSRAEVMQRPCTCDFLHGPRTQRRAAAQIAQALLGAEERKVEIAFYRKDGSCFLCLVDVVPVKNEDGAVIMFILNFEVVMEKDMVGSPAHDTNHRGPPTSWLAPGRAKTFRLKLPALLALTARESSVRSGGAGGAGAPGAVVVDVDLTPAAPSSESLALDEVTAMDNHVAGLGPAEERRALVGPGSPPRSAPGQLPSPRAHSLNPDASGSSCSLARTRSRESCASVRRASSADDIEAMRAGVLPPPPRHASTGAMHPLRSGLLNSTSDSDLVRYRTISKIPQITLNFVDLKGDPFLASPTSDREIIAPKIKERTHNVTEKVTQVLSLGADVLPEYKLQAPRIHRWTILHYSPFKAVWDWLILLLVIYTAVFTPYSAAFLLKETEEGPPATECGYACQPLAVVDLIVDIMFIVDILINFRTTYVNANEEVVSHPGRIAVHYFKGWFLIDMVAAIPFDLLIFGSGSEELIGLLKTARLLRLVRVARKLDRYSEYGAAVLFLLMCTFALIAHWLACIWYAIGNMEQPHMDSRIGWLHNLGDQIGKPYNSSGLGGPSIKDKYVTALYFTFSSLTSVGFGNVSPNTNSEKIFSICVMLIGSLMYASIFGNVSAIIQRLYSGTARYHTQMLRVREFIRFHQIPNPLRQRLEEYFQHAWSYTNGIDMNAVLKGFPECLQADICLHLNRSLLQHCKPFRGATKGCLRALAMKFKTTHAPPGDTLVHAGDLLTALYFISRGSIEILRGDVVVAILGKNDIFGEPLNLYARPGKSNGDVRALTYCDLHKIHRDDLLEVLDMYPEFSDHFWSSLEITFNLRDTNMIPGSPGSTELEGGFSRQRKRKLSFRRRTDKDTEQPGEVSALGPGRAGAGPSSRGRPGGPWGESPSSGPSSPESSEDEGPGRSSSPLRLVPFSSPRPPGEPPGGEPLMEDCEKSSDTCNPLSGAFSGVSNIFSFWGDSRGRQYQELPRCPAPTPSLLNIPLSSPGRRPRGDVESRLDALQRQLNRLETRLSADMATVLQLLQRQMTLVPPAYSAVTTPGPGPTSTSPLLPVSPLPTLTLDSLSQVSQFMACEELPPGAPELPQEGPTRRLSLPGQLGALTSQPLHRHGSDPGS
`C=CCC1(N(C(C)=O)c2ccccc2)CCCCC1`: the “hERG current change (%, negative = inhibition) at 10uM” value is recorded as 5.28%. As to `COc1ccccc1NC(=O)/C(=C\c1cccnc1)NC(=O)c1ccccc1`, the “hERG current change (%, negative = inhibition) at 10uM” value is on record as -65.5%. The figure for `CCCCCCC/C=N/Nc1nnc(Cc2ccccc2)c(=O)[nH]1` is 33.2%; for `Cc1ccc(-c2nc(CN3CCCCC3)cc(CN3CCCCC3)c2O)cc1.Cl` it is -62.5%.

In the case of `OCCN1CCN(c2nnc(-c3ccccc3)c3ccccc23)CC1`, the “hERG current change (%, negative = inhibition) at 10uM” value was -23.5%. The figure for `CCOC(=O)c1cc(-c2ccccc2C)n(CC2CC(c3cccc([N+](=O)[O-])c3)=NO2)n1` (stereo not shown) is 0.113%. The result for `CCC(C)(C)NC(=O)C(c1cccc(OC)c1OC)N(CCC(C)C)C(=O)CCC(=O)Nc1cc(C)on1` (stereo not shown) reads 11.6%; that for `O=C(OCCN(CCOC(=O)c1ccncc1)S(=O)(=O)c1cccs1)c1ccncc1`, -77.3%. The result for `O=c1c2cc(NC(=S)NCc3cccnc3)ccc2nc2n1CCCCC2` reads -10.1%; that for `O=C(CN1CCN(c2ncc(C(F)(F)F)cc2Cl)CC1)NC(=O)NCc1ccccc1`, 4.2%. Take `CC(=O)Nc1nc(S(=O)(=O)c2ccc(C)cc2)c(Cl)s1`: the “hERG current change (%, negative = inhibition) at 10uM” value is reported as -8.1%. The figure for `COc1ccc(N2CCN(c3ccc([N+](=O)[O-])cc3Cl)CC2)cc1` is -12.1%; for `O=C1C2C3C=CC(C4CC34)C2C(=O)N1/N=C/c1ccc(-c2cccc([N+](=O)[O-])c2)o1` (stereo not shown) it is -14.1%; for `Cc1c(N/C(=N/S(=O)(=O)c2ccccc2)c2ccc(Cl)cc2)c(=O)n(-c2ccccc2)n1C` it is -30.7%. The result for `CCCNC(=O)CN(C)S(=O)(=O)c1c(C)cc(C)cc1C` reads 6.62%; that for `C#CC[N+](CC)(CC)CC#Cc1ccccc1.[Br-]`, 9.22%; that for `CCCC(c1nnnn1Cc1cccs1)N1CCN(C2CCCC2)CC1.Cl` (stereo not shown), -29%. The result for `O=C(N/C(=C\c1ccc([N+](=O)[O-])cc1)C(=O)N1CCOCC1)c1ccco1` reads -69.2%.

Take `C=CCn1c(SCC(N)=O)nc2nc3c(cc2c1=O)COC(C)(C)C3`: the “hERG current change (%, negative = inhibition) at 10uM” value is recorded as 4.77%. The result for `N#Cc1c(N)sc(=S)c2c1CCN(Cc1ccccc1)C2` reads -5.46%. The figure for `Cn1c(CN2CCN(C(=O)COc3ccccc3)CC2)nc2cc([N+](=O)[O-])ccc21` is -55.2%; for `CCCCN(CC)CCCNC(=O)c1ccc(CS(=O)(=O)c2ccccc2C)o1` it is -35.2%. The result for `CCN1CCN(c2ccc(NC(=O)COc3ccc([N+](=O)[O-])cc3)cc2)CC1` reads -54.3%. As to `Cc1cc2ccccc2c(=O)n1CC(=O)NCCC1=CCCCC1`, the “hERG current change (%, negative = inhibition) at 10uM” value was 8.01%. The figure for `CCOC(=O)C1CCN(Cc2ccc(OCc3ccccc3)c(OC)c2)CC1.O=C(O)C(=O)O` is -19.3%; for `CCCCCCn1c(N2CCN(c3ccccc3)CC2)nc2c1c(=O)[nH]c(=O)n2C` it is -32.6%. The result for `COc1ccc2oc(C(=O)NCCC(C)C)c(C)c2c1` reads -0.78%; that for `Cc1cc(NC(=O)c2ccc([N+](=O)[O-])cc2)n(CCC#N)n1`, 11%.

With `C/C(=N\NC(=O)c1ccc(Cl)cc1)c1ccc(Br)s1`, the “hERG current change (%, negative = inhibition) at 10uM” value is recorded as 2.93%.

Consider `CCC(=O)Nc1c2c(nn1-c1cccc(Cl)c1)CS(=O)(=O)C2`, for which the “hERG current change (%, negative = inhibition) at 10uM” value is listed as -38.7%. For `CN1C2CCC1CC(N(CCc1ccccc1)C(=O)c1ccc(Cl)cc1)C2.Cl` (stereo not shown), the “hERG current change (%, negative = inhibition) at 10uM” value is listed as -83.2%. On to `CCCn1c(SCC(=O)/C(C#N)=C(\C)N)n[nH]c1=O`, for which the “hERG current change (%, negative = inhibition) at 10uM” value is 7.25%. The result for `Cc1cc2nc(C)n(CCCN)c2cc1C.Cl` reads -0.0557%; that for `CCOC(=O)c1ccc(NC(=O)c2ccc(NC(=O)C3CCCO3)cc2)cc1` (stereo not shown), 17%; that for `O=C(COc1ccc2c(c1)OCO2)Nc1cccc(F)c1`, 19.8%. The result for `COC(=O)Cn1cnc2scc(-c3ccc(C)cc3)c2c1=O` reads 7.31%; that for `O=C(Nc1cccc(Cl)c1)N1CCN2C(=O)c3ccccc3C12c1ccccc1` (stereo not shown), -24.3%; that for `CCc1ccc(NC(=O)N(Cc2cccnc2)Cc2ccco2)cc1`, -53.1%. Turning to `Cc1ccc(NC(=O)CN2C(=O)NC3(CCCc4ccccc43)C2=O)c([N+](=O)[O-])c1` (stereo not shown), the “hERG current change (%, negative = inhibition) at 10uM” value is reported as -75.6%. The result for `CC(=O)N1CCN(c2ccc([N+](=O)[O-])cc2C=C2C(=O)NC(=O)NC2=O)CC1` reads -56.6%. The figure for `CSc1ccc(NC(=O)NCCN2CCc3ccccc3C2)cc1` is -43.6%; for `CN(C)CCCOc1cccc(Cl)c1.O=C(O)C(=O)O` it is -19.5%; for `CCCCCC(=O)N/N=C/c1ccc(N(C)C)cc1` it is -19.2%. The result for `CCC(C)NC(=O)CSc1nc2ccc(N3CCOCC3)cc2c(=O)n1CCc1ccccc1` (stereo not shown) reads 3.14%.

As to `COc1ccc(CN2CCCC(C(=O)c3ccc(Cl)cc3)C2)c(O)c1` (stereo not shown), the “hERG current change (%, negative = inhibition) at 10uM” value was -67.7%.

As to `CCOC(=O)c1[nH]nc2c1C(=O)N(Cc1ccccc1)C2=O`, the “hERG current change (%, negative = inhibition) at 10uM” value is 6.13%. The figure for `Cc1ccc(NC(=O)CN(C)C(=O)C(C)OC(=O)CNC(=O)c2ccc(Cl)c([N+](=O)[O-])c2)cc1` (stereo not shown) is -43%.

Consider `O=C1C2C3CCCC3=C3CCCC3C2C(=O)N1c1ccccc1` (stereo not shown), for which the “hERG current change (%, negative = inhibition) at 10uM” value is 1.8%. The figure for `COc1ccc(C)cc1NC(=O)c1cc2c(s1)CCC2` is -5.71%; for `Cn1c2ccccc2c2cnn(CC(=O)N3CCCCC3)c(=O)c21` it is -10.4%. Take `Nc1c(C(=O)NC2CCCCC2)nsc1C(=O)OCC(=O)NC1CCCCC1`: the “hERG current change (%, negative = inhibition) at 10uM” value stood at 12.5%. The figure for `CCC(c1nnnn1Cc1ccc(F)cc1)N1CCN(C2CCCCC2)CC1.Cl` (stereo not shown) is -53%; for `O=C(N/N=C/c1c[nH]c2ccc(Br)cc12)C1CC1` it is 4.6%.

In the case of `COc1ccc(CN2CCC(n3nccc3NC(=O)CCOc3ccccc3)CC2)cc1C`, the “hERG current change (%, negative = inhibition) at 10uM” value is recorded as -68.7%. The figure for `c1ccc(-c2ccc(SCc3cccnc3)nn2)nc1` is 8.9%; for `COc1ccc(CN2CCN(CCSc3ccc(C)cc3)CC2)c(OC)c1OC.O=C(O)C(=O)O` it is -58.5%. The figure for `Cc1cc(NC(=O)CN2C(=O)NC(C)(c3ccc(Cl)cc3)C2=O)no1` (stereo not shown) is 39.2%.

In the case of `CCCC(c1nnnn1C(C)(C)C)N1CCN(C(=O)c2ccco2)CC1.Cl` (stereo not shown), the “hERG current change (%, negative = inhibition) at 10uM” value is reported as -12.8%. The figure for `Cc1ccccc1C(=O)NCC(=O)NCC1(N2CCOCC2)CCCCC1` is -25.7%. The figure for `COc1ccc(N2C(=O)C(CN3CCCCC3)C2c2ccccc2)cc1` (stereo not shown) is -12%. As to `Cc1cc(Cl)nc(-n2nc(C)cc2C)n1`, the “hERG current change (%, negative = inhibition) at 10uM” value is on record as 2.6%. The result for `Cc1onc(-c2ccccc2)c1C(=O)N1CCN(S(=O)(=O)c2ccc3c(c2)OCCO3)CC1` reads -17.2%. The result for `Cl.OC(COc1c(F)cc(Br)cc1F)CN1CCOCC1` (stereo not shown) reads 2.28%; that for `O=C(CSc1nc2ccccc2c(=O)n1CC1CCCO1)NCc1ccccc1` (stereo not shown), -11%; that for `CCCCOc1cccc(C(=O)NC(=S)Nc2cccc(NC(=O)c3ccccc3Cl)c2)c1`, -8.49%. The result for `CCCCN(CC)C(=S)Nc1ccc2nc(N3CCN(C)CC3)cc(C)c2c1` reads -56.3%.

`CCCN(CC(=O)Nc1ccccc1C)C(=O)c1ccc(N2CCCCC2)c([N+](=O)[O-])c1`: the “hERG current change (%, negative = inhibition) at 10uM” value was -43.7%.

In the case of `COc1ccc(OCCCC(=O)NCCc2ccccc2)cc1`, the “hERG current change (%, negative = inhibition) at 10uM” value was -7.79%. The figure for `O=C(NCCN1CCCCC1)Nc1ccc(F)c(Cl)c1` is -33.9%; for `O=C(CN1CCN(Cc2ccccc2)CC1)N1N=CCC1c1ccccc1` (stereo not shown) it is -1.06%. The result for `O=C(NN1C(=O)C2C3c4ccccc4C(c4ccccc43)C2C1=O)c1ccc(Cl)cc1` (stereo not shown) reads -8.19%; that for `Cc1oc2c(CN3CCCCC3C)c(O)ccc2c(=O)c1-c1ccc(Br)cc1` (stereo not shown), -50.9%. The figure for `CCOc1ccccc1-c1noc(CCC(=O)Nc2cccnc2)n1` is 9.94%; for `Fc1ccc2c(c1)C(c1ccc(N3CCOCC3)cc1)=NNC(c1cccs1)=N2` it is -1.96%.

Turning to `CCN(CC(=O)Nc1ccc(OC)cc1)CC(=O)Nc1ccc(Cl)cc1F`, the “hERG current change (%, negative = inhibition) at 10uM” value is -6.34%. Turning to `CC(C)N(C(=O)CN1CCN(C(=O)C2COc3ccccc3O2)CC1)C(C)C` (stereo not shown), the “hERG current change (%, negative = inhibition) at 10uM” value was -0.817%. The figure for `COc1cc(C)c(/C=C(\C#N)C(=O)Nc2ccc(C)cc2)cc1C(C)C` is 11.1%.

Turning to `CCOC(=O)CN1C(=O)S/C(=C/c2ccco2)C1=O`, the “hERG current change (%, negative = inhibition) at 10uM” value turned out to be 9.39%. The figure for `Cc1cc(N2CCN(C(=O)c3ccco3)CC2)n2nc(C)nc2n1` is -44%.

In the case of `CN1CCN(CC(O)COc2ccc(OCC(O)CN3CCN(C)CC3)cc2)CC1` (stereo not shown), the “hERG current change (%, negative = inhibition) at 10uM” value is given as -7.27%. The figure for `Cc1ccc2cc3cc(C(=O)NCCCN4CCc5ccccc5C4)oc3nc2c1` is -54.9%. The figure for `CCOc1ccc(Nc2ncnc3c2cnn3C)cc1` is -16.6%. Turning to `COCCn1nnnc1C(c1ccccc1)N1CCN(Cc2ccc3c(c2)OCO3)CC1.Cl` (stereo not shown), the “hERG current change (%, negative = inhibition) at 10uM” value is -21.6%. The figure for `Cc1ccc(CN2CCN(Cc3ccon3)CC2CCO)cc1` (stereo not shown) is -11.1%. Consider `O=C(c1ccccc1S(=O)(=O)NCc1ccccc1)N1CCCC1`, for which the “hERG current change (%, negative = inhibition) at 10uM” value was -4.43%. The result for `Cc1ccc(C(=O)NCC2CCCO2)o1` (stereo not shown) reads 7.49%; that for `Cc1cccc(NC(=O)/C(=C\c2ccco2)NC(=O)c2ccccc2)c1`, -22.4%. `Cc1ccc(NC(=O)CSc2ccc(-c3ccco3)nn2)cc1`: the “hERG current change (%, negative = inhibition) at 10uM” value is listed as -7.67%. The figure for `CC(=O)Nc1ccc(CN2CCC(CO)(CCOc3ccccc3)CC2)cc1` is -69.9%; for `CCCc1ccc(C(=O)O/N=C(\N)c2ccccn2)cc1` it is -0.642%. The figure for `Cl.OC(CNC1CCCC1)COc1ccc(Cl)cc1` (stereo not shown) is -9.8%.

For the compound `CC1CCCCC1NC(=O)CCNC(=O)N1CC(=O)Nc2ccccc21` (stereo not shown), the “hERG current change (%, negative = inhibition) at 10uM” value is on record as 10.5%.

For the compound `O=C(NC(=S)N1CCOCC1)c1ccccc1Cl`, the “hERG current change (%, negative = inhibition) at 10uM” value is 12.7%. For `CCOc1ccc(Cc2nc(C)c(CC(=O)N3CCOCC3)c(=O)[nH]2)cc1`, the “hERG current change (%, negative = inhibition) at 10uM” value is reported as 8.37%.
